The values that follow come from PubChem BioAssay AID624330 (Southern Research Specialized Biocontainment Screening …, 2012).

The campaign covered roughly 340,000 compounds. About 2,100 (0.62%) were called active. A selection follows. Results with a measured potency or affinity are listed apart. Values without a mark were called inactive.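 How the source made its calls: active means first-screen hits whose inhibition reached a set limit at any dose in the follow-up dose series; inconclusive means inhibition above the set first-screen limit but never retested; inactive means the rest.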

As a reminder, the inhibition is the drop in the measured response relative to a control, in per cent.

Chain of Rac GTPase-activating protein 1 (Homo sapiens) (Q9H0H5 whole entry, looked up): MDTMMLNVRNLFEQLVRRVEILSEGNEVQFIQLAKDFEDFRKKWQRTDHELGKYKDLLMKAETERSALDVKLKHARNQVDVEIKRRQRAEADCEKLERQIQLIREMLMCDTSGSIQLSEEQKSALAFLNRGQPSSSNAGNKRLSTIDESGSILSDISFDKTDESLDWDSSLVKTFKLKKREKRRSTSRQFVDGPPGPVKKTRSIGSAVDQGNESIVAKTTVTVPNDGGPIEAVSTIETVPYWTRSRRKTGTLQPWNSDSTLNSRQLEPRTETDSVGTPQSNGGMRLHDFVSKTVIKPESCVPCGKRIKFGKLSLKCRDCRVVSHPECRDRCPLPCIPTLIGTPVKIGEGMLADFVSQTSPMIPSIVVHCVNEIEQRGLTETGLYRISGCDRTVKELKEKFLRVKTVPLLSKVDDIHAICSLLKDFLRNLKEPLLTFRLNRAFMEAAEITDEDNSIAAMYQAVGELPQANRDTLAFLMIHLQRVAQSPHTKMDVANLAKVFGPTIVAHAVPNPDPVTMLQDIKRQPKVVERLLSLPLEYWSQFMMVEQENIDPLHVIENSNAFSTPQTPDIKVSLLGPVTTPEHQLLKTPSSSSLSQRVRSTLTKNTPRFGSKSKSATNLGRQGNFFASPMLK

This assay concerns the target Rac GTPase-activating protein 1 (Homo sapiens) (UniProt Q9H0H5). Kind of assay: blockers of MgcRacGAP-driven Rac1 GTP hydrolysis – biochemical, ADP Hunter fluorescence, primary and confirmatory, confirmation (AID 624330).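 Further: fluorescence reports GDP produced by GAP-driven GTP hydrolysis.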 The conditions noted are these: MgcRacGAP-stimulated Rac1 GTP hydrolysis, at 30 µM, active compounds read high, GST-tagged Rac1 F28L mutant substrate.
For the compound `C[C@H](O)CNC(=O)c1[nH]cnc1C(=O)Nc1ccc(CNC(=O)OC(C)(C)C)cc1`, the inhibition was 13.6%.

`CC(=O)c1ccc(N2CCN(c3ccc(C(N)=O)cc3[N+](=O)[O-])CC2)cc1`: the inhibition was 6.37%.

Consider `COc1ccc(N2CCN(c3ccc(C(=O)O)cc3[N+](=O)[O-])CC2)cc1`, for which the inhibition was 25.5%.

In the case of `COC(C[C@@H]1O[C@@H]1C(=O)COCc1ccccc1)OC`, the inhibition is 2.07%.

With `O=C(NCCCn1ccnc1)c1cccc(S(=O)(=O)Nc2ccc(Br)cc2)c1`, the inhibition was -2.05%.

Regarding `Cn1c(=O)c2c(nc(Br)n2CCCc2ccccc2)n(C)c1=O`, the inhibition is 8.11%.

On to `Cn1c(=O)[nH]c(=O)c2c1nc(N)n2Cc1ccccc1`, for which the inhibition is 5.45%.

As to `CNc1nc2c(c(=O)n(C)c(=O)n2C)n1CCCc1ccccc1`, the inhibition is 10.2%.

Turning to `CSc1nc2c(c(=O)[nH]c(=O)n2C)n1CCCc1ccccc1`, the inhibition was 5.17%.

For the compound `CSc1nc2c(c(=O)[nH]c(=O)n2C)n1Cc1ccccc1`, the inhibition was 2.19%.

For `CNc1nc2c(c(=O)[nH]c(=O)n2C)n1CCCc1ccccc1`, the inhibition was 16.1%.

As to `COc1ccc(CCn2c(O)cc3nn(-c4nc5ccccc5s4)c(=O)c-3c2C)cc1`, the inhibition is 20.6%.

For `Cc1ccc(C)c(S(=O)(=O)NCC(=O)NCc2ccco2)c1`, the inhibition is 1.96%.

With `CC(C)Oc1ccc(C2NC(=O)c3ccccc3O2)cc1` (configuration not stated), the inhibition is 4.5%.

In the case of `CC1CCCN(C(=O)C(=O)Nc2ccc3nc4n(c(=O)c3c2)CCCCC4)C1` (configuration not stated), the inhibition was 7.24%.

Regarding `Cc1noc(NC(=O)c2cccc(Cl)c2Cl)c1C#N`, the inhibition was 6.81%.

As to `N#Cc1cccc(NC(=O)CSc2sc3c(O)cc(=O)[nH]c3c2C#N)c1`, the inhibition is 18.4%.

Regarding `NS(=O)(=O)c1ccc(NC(=O)CN2C(=O)CCC2=O)cc1`, the inhibition is 6.61%.

In the case of `CC1CN(C(=O)N2c3ccccc3Sc3ccccc32)C(C)CC1=O` (configuration not stated), the inhibition was 5.35%.

As for `O=C(CSc1ccccc1)NCC(c1ccco1)N1CCCCC1` (configuration not stated), the inhibition is 3.84%.

On to `CN1OC[C@@H]2CN[C@H](c3ccc(-c4cccc(F)c4)cc3)C[C@@H]21`, for which the inhibition was 15.6%.

Take `Cc1nn2cc(-c3ccc(Cl)cc3)nc2s1`: the inhibition is -6.27%.

Take `Cc1nn2cc(-c3ccc(-c4ccccc4)cc3)nc2s1`: the inhibition is 11.1%.

For the compound `CC(C)C(=O)N1CCN(c2ccc(NC(=O)c3ccc4c(c3)OCCO4)cc2)CC1`, the inhibition is 5.03%.

For `Cc1nn(-c2ccccc2)c(C)c1/C=N/O`, the inhibition is 12.2%.

Turning to `Cc1nn(-c2ccccc2)c(Cl)c1/C=N/O`, the inhibition was 9.11%.

With `Cc1ccc2nc(C)c(C(=O)N/N=C/c3ccco3)cc2c1`, the inhibition is 3.04%.

On to `CCN(C[C@H]1N[C@@](C)(C(=O)OC)[C@H]2C(=O)N(C)C(=O)[C@@H]12)C(=O)c1ccccc1`, for which the inhibition is 6.04%.

As to `CC(=O)N(C1=C(N2CCOCC2)C(=O)c2ccccc2C1=O)c1ccc(C(=O)O)cc1`, the inhibition is -12.8%.

Take `CC(=O)N(C1=C(N)C(=O)c2ccccc2C1=O)c1ccccc1`: the inhibition is 9.97%.

In the case of `CSc1ccc(NC(=O)CSc2nc3[nH]c(=O)cc(O)c3s2)cc1`, the inhibition is 11.1%.

Regarding `N[C@@H](Cc1ccc(O)c(O)c1)C(=O)O`, the inhibition is 6.56%.

For the compound `COC(=O)[C@@H](N)Cc1ccc(O)c(O)c1`, the inhibition is -7.99%.

For the compound `COc1ccc(N2CC(C(=O)Nc3ccc(N4CCOCC4)cc3)CC2=O)cc1` (configuration not stated), the inhibition is 6.69%.

Consider `CCOc1cc(C(c2c(C)[nH][nH]c2=O)c2c(C)[nH][nH]c2=O)ccc1OCc1ccc([N+](=O)[O-])cc1`, for which the inhibition is -0.47%.

Turning to `Cc1ccccc1N(C(=O)c1csnn1)C(C(=O)NC1CCCCC1)c1ccncc1` (configuration not stated), the inhibition is -1.41%.

Regarding `Cc1nc2nc(-c3ccccc3)cc(=O)n2[nH]1`, the inhibition was 4.54%.

Consider `Cc1cc2nc(-c3ccccc3)cc(=O)n2[nH]1`, for which the inhibition is 14.4%.

Take `CC(C)C(=O)Nc1nnc(NC(=S)Nc2ccccc2)s1`: the inhibition was 1%.

`COc1ccccc1Nc1ncnc2nc[nH]c12`: the inhibition was 6.06%.

For `COc1cccc2[nH]c3c(Cl)ncnc3c12`, the inhibition was 5.53%.

Take `CCOCCn1c(SC(C)C(C)=O)nc2c1c(=O)[nH]c(=O)n2C` (configuration not stated): the inhibition was 5.63%.

In the case of `CCOC(=O)c1c(C)oc2c(CN3CCN(C)CC3)c(Br)c(OC)c(O)c12`, the inhibition is 14.1%.

`COc1ccccc1N=Nc1c(C)noc1C`: the inhibition was 2.76%.

`COc1ccccc1N=Nc1c(C)n[nH]c1C`: the inhibition was 7.74%.

As for `COCCN(C(=O)CSc1nc2ccc(Cl)cc2[nH]1)c1c(N)n(Cc2ccccc2)c(=O)[nH]c1=O`, the inhibition was 10.9%.

`Cn1ncc(Cl)c1C(=O)N1CCN(c2cccc(Cl)c2)CC1`: the inhibition is 7.96%.

With `CCN(c1ccccc1)S(=O)(=O)c1ccc(Cl)c(NC(=O)CN2CCN(C)CC2)c1`, the inhibition was -0.66%.

As to `CCN(c1ccccc1)S(=O)(=O)c1ccc(Cl)c(NC(=O)CN2CCCCCC2)c1`, the inhibition was 29.2%.

Take `CCCCSCCCNC(=O)c1ccc(CS(=O)(=O)c2ccccc2OC)o1`: the inhibition was 5.81%.

Take `CC(C)Cn1c(-c2ccc(F)cc2)n[nH]c1=S`: the inhibition was 14.4%.

For the compound `CC(C)Cn1c(-c2ccco2)n[nH]c1=S`, the inhibition is 26.8%.

Take `CCOC(=O)C1=C(c2ccccc2)Nc2ncnn2C1c1ccc(O)cc1` (configuration not stated): the inhibition was 5.08%.

Take `COc1ccc(C2CC(c3ccncc3)=NN2c2ccc(S(N)(=O)=O)cc2)cc1` (configuration not stated): the inhibition was 9.08%.

`COc1ccc(N2C(=O)CSC2c2ccncc2)cc1` (configuration not stated): the inhibition was 8.8%.

For `Cc1ccnc(NC(=O)c2cccc(NC(=O)c3ccccc3C)c2)c1`, the inhibition was 11.1%.

`Clc1ccc(-c2ccc(C=Nc3ccc(N4CCOCC4)cc3)o2)c(Cl)c1`: the inhibition is 9.07%.

For `Clc1ccc(-c2ccc(C=Nc3ccc(N4CCOCC4)cc3)o2)cc1`, the inhibition was 25.6%.

For the compound `Clc1cccc(-c2ccc(C=Nc3ccc(N4CCOCC4)cc3)o2)c1`, the inhibition was 23.7%.

In the case of `O=C(CN1CCOCC1)N/N=C/c1ccc(-c2cccc(Cl)c2Cl)o1`, the inhibition is 7.09%.

For the compound `Cc1c(C)c2cccnc2c2ncccc12`, the inhibition is 8.09%.

Regarding `O=C1CCCc2oc3ccc(NS(=O)(=O)c4cccc5cccnc45)cc3c21`, the inhibition was -1.33%.

With `COc1ccc(Br)cc1S(=O)(=O)n1nc(C)cc1C`, the inhibition is -4.17%.

Regarding `CCN(CC(=O)NCCCn1ccnc1)S(=O)(=O)c1ccc(C)cc1`, the inhibition was -8.53%.

Take `O=C(c1cccn2c(=O)c3cc(Cl)ccc3nc12)N1CCN(Cc2ccc3c(c2)OCO3)CC1`: the inhibition was 9.42%.

`Cc1cc(C)c(C#N)c(Sc2ccc(N)cc2)n1`: the inhibition is 8.38%.

Turning to `COc1ccccc1CN1CC(C(=O)NCc2cnn(C)c2)CCC1=O` (configuration not stated), the inhibition is 5.74%.

Regarding `COc1cccc(CNCc2cccc(OC)c2O)c1O`, the inhibition was -13.3%.

In the case of `COc1cc(CNCc2ccco2)cc(OC)c1O`, the inhibition is 6.83%.

As for `CCOC(=O)c1ccccc1NC(=O)COC(=O)c1ccc(OCC(=O)N2CCOCC2)c(OCC)c1`, the inhibition is 4.78%.

`Cc1ccc(N(CC(=O)N2CCc3ccccc32)S(=O)(=O)c2cccs2)cc1`: the inhibition is 1.58%.

In the case of `COc1ccccc1OCC#CCNC1CCCCC1C` (configuration not stated), the inhibition is 22.6%.

`COc1ccc(OCC#CCn2ccnc2)cc1`: the inhibition is -14.9%.

Regarding `CCN1CCN(CC#CCOc2ccccc2OC)CC1`, the inhibition is 29.8%.

In the case of `COc1ccccc1OCC#CCSc1ncccn1`, the inhibition is 7.44%.

Turning to `CC1CC(C)CN(S(=O)(=O)c2ccc(C(=O)Nc3sccc3C(N)=O)cc2)C1` (configuration not stated), the inhibition is 3.38%.

Regarding `O=C(Cn1c(=O)cnc2ccccc21)Nc1cc(Cl)ccc1N1CCOCC1`, the inhibition is -4.21%.

`CCN(CC(=O)Nc1ccc(OC)cc1)CC(=O)Nc1sc2c(c1C(=O)OC)CCCC2`: the inhibition was 3.58%.

On to `CCCC(=O)NC1=C(Cl)C(=O)c2ccccc2C1=O`, for which the inhibition is 24.7%.

For the compound `CCC(=O)Nc1c(C)cc(C)cc1Cl`, the inhibition is 12.3%.

Regarding `Cc1cccc(NC(=O)CN2CCN(C(=O)CN3C(=O)NC4(CCCCC4C)C3=O)CC2)c1C` (configuration not stated), the inhibition is 7.46%.

On to `CCOC(=O)N/N=C/c1ccc(F)cc1F`, for which the inhibition was 3.61%.

Turning to `CCN(CC)c1ccc(/C=N/Nc2nc(C)cc(=O)[nH]2)c(O)c1`, the inhibition was 22.4%.

For `CCN(CC)c1ccc(/C=N/NC(=S)NCc2ccccc2)c(O)c1`, the inhibition was 12.5%.

Consider `CCN(CC)c1ccc(/C=N/NC(=O)Cc2cccs2)c(O)c1`, for which the inhibition is -34.9%.

As for `CCN(CC)c1ccc(/C=N/NC(=O)c2ccoc2C)c(O)c1`, the inhibition was 2.9%.

Regarding `CCN(CC)c1ccc(/C=N/Nc2ccc(C)cc2)c(O)c1`, the inhibition is 11.6%.

As for `CCN(CC)c1ccc(/C=N/Nc2ccccc2)c(O)c1`, the inhibition was 5.91%.

For `CCN(CC)c1ccc(/C=N/NC(=O)c2ccco2)c(O)c1`, the inhibition is 9.97%.

As for `CCOc1ccc(N(CC(=O)Nc2cc(Cl)ccc2C)S(C)(=O)=O)cc1`, the inhibition is -0.16%.

As to `CCOc1ccc(CC(=NCCO)C2=C(O)CC(C)(C)CC2=O)cc1OCC`, the inhibition was 2.19%.

As for `Cn1c(=O)oc2cc(S(=O)(=O)NCCN3CCc4ccccc4C3)ccc21`, the inhibition is -3.64%.

For the compound `CCN(CC)C(=O)CN1C(=O)C(=O)c2ccccc21`, the inhibition is 6.56%.

On to `Nc1ccn(CCCN2CCN(Cc3cccc4ccccc34)CC2)c(=O)n1`, for which the inhibition was 19.7%.

In the case of `Cc1ccccc1N1CCN(C(=O)NCc2cccc(Cl)c2)CC1`, the inhibition is 2.37%.

Take `Cc1ccc(S(=O)(=O)N2CCC(C(=O)NC3CCCCC3C)CC2)cc1` (configuration not stated): the inhibition was 17.3%.

`O=C(c1ccc(Cn2c(=O)[nH]c3ccccc3c2=O)cc1)N1CCN(c2ccccc2)CC1`: the inhibition is -4.78%.
